From PubChem BioAssay AID504847 (National Center for Advancing Translational Sciences (NCATS), 2011)
Values joined by “and” are separate entries in the source; they are usually repeats but may differ in a detail not shown here. Equal values may be shown once. Out of some 400,000 compounds screened, about 3,700 (0.93%) were called active. Not shown: some 3% with an inconclusive outcome. Calls come from the whole dose curve; as a rule, active = well fitted inhibition curve with a large enough effect; inconclusive = small, poorly fitted or top-dose-only effect, or another doubt; inactive = no such curve, though single readings can be large or run the other way. Only a selection was taken, and actives are over-represented in it overall.

Biological target: Vitamin D3 receptor (Homo sapiens) (UniProt P11473)
Assay: Inhibitors of the vitamin D receptor (VDR): qHTS
Details: VDR-SRC2-3 peptide fluorescence polarization, 2 h; max response, negative = inhibition: active compounds read low
Procedure, shortened: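 Two reagent solutions held at 4 deg C in the dark were dispensed, compounds pinned at 23 nl, and the mixture incubated 2 h at room temperature. Read-out: fluorescence polarization of VDR–SRC2-3 peptide binding.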
% is set by controls: 0 for no effect and ±100 for the full control effect; potency is the fitted concentration of half-maximal effect.

Chain of Vitamin D3 receptor (Homo sapiens) (P11473 whole entry, looked up): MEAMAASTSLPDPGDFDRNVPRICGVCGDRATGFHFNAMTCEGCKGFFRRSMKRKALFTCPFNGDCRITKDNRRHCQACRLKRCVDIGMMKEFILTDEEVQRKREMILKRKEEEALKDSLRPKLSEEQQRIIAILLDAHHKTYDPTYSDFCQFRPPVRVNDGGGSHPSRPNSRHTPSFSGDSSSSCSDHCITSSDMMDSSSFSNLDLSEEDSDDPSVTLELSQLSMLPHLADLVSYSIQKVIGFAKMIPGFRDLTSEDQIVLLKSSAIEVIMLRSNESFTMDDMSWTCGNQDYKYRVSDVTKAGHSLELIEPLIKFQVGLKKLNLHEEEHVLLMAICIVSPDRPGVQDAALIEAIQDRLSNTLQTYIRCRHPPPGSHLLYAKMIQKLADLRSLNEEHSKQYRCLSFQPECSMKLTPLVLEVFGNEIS

Max response, negative = inhibition, inactive:
CCOc1cc(CNC(=O)c2sc3ncnc(N(C)C4CCCCC4)c3c2C)ccc1OC 5.17%, COc1ccc(Cl)cc1NC(=O)CSc1nc(=O)[nH]c2c1CCCC2 -3.46%, Cc1cccc(Nc2cc(C)nc(-n3nc(C)cc3C)n2)c1 8.15%, Cc1cccc(-c2nc(SCc3ccc(Br)cc3)n3[nH]c(=O)cc3n2)c1 11.8%, CCOCCCNC(=O)c1c(NC(=O)Cc2coc3ccc(C)cc23)sc2c1CCC2 8.22%, c1ccc2c(CNn3cnnc3)cccc2c1 -17.7%, COc1cccc(Cn2c(=O)c(-c3ccccc3)nc3cnc(OC)nc32)c1 -7.36%, COc1ccc(NC(=O)c2ccco2)cc1NC(=O)COc1ccc(C)c(C)c1 5.81%, CCc1ccccc1NC(=O)Cn1c(=O)n(CC2CCC(C(=O)NCCc3ccccc3)CC2)c(=O)c2ccccc21 (centres undefined) -18.5%, O=C(Nc1cccc2cccnc12)C(F)(F)F 3.86%, COc1cccc(-c2cc(C(=O)Nc3ccc(C)cc3)[nH]n2)c1 -3.16%, CCCCC(=O)NC(c1ccc(OC)c(OC)c1)c1ccc2cccnc2c1O (centres undefined) 6.08%, CC(C)(C)c1ccc(C(=O)N2CCC(c3nc(-c4ccc(S(=O)(=O)N5CCCC5)cc4)no3)CC2)cc1 -2.01%, O=C(COC(=O)/C=C/c1cn(-c2ccccc2)nc1-c1cccnc1)Nc1ccc(Cl)cc1Cl -8.09%, O=C(Nc1ccccc1Cl)N1CCC(CN2CCCC2)CC1 6.62%, O=[N+]([O-])c1ccc(S(=O)(=O)N2CCN(c3nc(-c4ccccc4)nc4ccccc34)CC2)cc1 -8.98%, Cc1ccc(N2CCN(C(=O)c3cccs3)CC2)c(C)c1 7.64%, Cc1sc2ncn(CC(=O)N3CCN(c4ccc(F)cc4)CC3)c(=O)c2c1S(=O)(=O)N1CCN(c2ncccn2)CC1 -10.1%, O=C(Nc1ccc2nc(SCC(=O)N3CCc4ccccc43)sc2c1)c1ccccc1F 0.401%, O=C(C1CCC(Cn2c(=O)c3sccc3n(Cc3ccccc3F)c2=O)CC1)N1CCCCC1 (centres undefined) 8.9%, CCOc1cc(C(=O)OCC(=O)Nc2cccc(C)c2)ccc1OCC(=O)N1CCOCC1 8.55%, Cc1ccc(C2c3[nH]c4ccccc4c3CCN2C(=O)c2cccc(C)c2)cc1 (centres undefined) 4%, Cc1ccc(C(=O)Nc2nc(-c3ccccc3)ns2)cc1 2.63%, Cc1ccc(C)c(NC(=O)C2CCCN(S(=O)(=O)c3cn(C)cn3)C2)c1 (centres undefined) 2.5%, Cc1ccc2nc(-c3ccc(C)c(NC(=O)Cc4ccccc4)c3)oc2c1 -21.8%, Cc1ccc2nc(CNC(=O)c3ccccc3)[nH]c2c1 11.1%, CCN(CC)S(=O)(=O)c1ccc2c(c1)nc(CN(C)C(=O)Nc1ccc(Cl)cc1)n2C 11%, Cc1ccccc1CSc1nc2c([nH]c3ccccc32)c(=O)n1C 2.18%, CCN(CCCNC(=O)c1ccc(Sc2ccc(C)cc2)c(NC(C)=O)c1)c1cccc(C)c1 9.47%, CCC(Sc1nnc(-c2ccc(OC)cc2)c(-c2ccc(OC)cc2)n1)C(=O)NC1CCCCC1 (centres undefined) 11.6%, Cc1ccc(C)c(NC(=S)NCC(c2cccnc2)N2CCOCC2)c1 (centres undefined) -7.85%, O=C(/C=C(O)/C=C/c1ccc(O)cc1)/C=C/c1ccc(O)cc1 -24.8%, COc1cccc(NC(=O)CSC2=Nc3ccccc3C3=NC(CC(=O)NC4CCCCC4)C(=O)N23)c1 (centres undefined) 1.75%, Cc1cccc(C)c1Nc1c(-c2ccccc2O)nc2ncccn12 11.5% and -13.4%, Cc1ccc(Cl)cc1N1CCN(C(=O)c2cn(C)c3ccc(S(=O)(=O)N(C)C4CCCCC4)cc3c2=O)CC1 -5.35%, COc1ccc(CNC(=O)C2=Cc3cccc(OC)c3OC2)cc1OC -2.19%, CC(C)Oc1ccc(NC(=O)c2cc3ccccc3o2)cc1 10.8%, CCOCCCNC(=O)c1cn(CC)c2ccc(S(=O)(=O)N3CCc4ccccc4C3)cc2c1=O -6.66%, CC(C)NC(=O)N1CC[C@@]2(CCCN(C(=O)c3ccco3)C2)C1 -6.63%, COc1ccc(Cn2c(=O)[nH]c3cc(C(=O)N4CCN(C(=O)c5ccco5)CC4)ccc3c2=O)cc1 -6.06%, COc1cc(OC)c(NC(=O)Cc2ccc(-n3c(C)nc4cccnc43)cc2)cc1Cl 1.5%, O=C(O)CSc1ccc(S(=O)(=O)N2CCCC2)cn1 10.8%, COc1ccc(-c2nc3cnc(Oc4ccccc4)nc3n(Cc3cccs3)c2=O)cc1 -0.524%, CCOC(=O)c1ccc(NC(=O)C2CC(=O)N(c3ccc4c(c3)OCCO4)C2)cc1 (centres undefined) -6.01%, Cc1ccc(-c2cnc(NCc3ccc(C(C)C)cc3)n2C)cc1 -12.2%, CCC(=O)Nc1ccc2nc(SCC(=O)N3CCc4ccccc43)sc2c1 13%, Cc1ccc(NC(=O)Cc2ccc(NC(=O)N3CCCCc4ccccc43)cc2)cc1 6.32%, Cn1cc(-c2nc3cnc(N4CCNCC4)nc3n(CCC#N)c2=O)c2ccccc21 -5.94%, CCN(CC)C(=O)CSc1nc2cc3c(cc2c(=O)n1CCCC(=O)NCc1ccc2c(c1)OCO2)OCO3 4.85%, CC(C)(C)NC(=O)NC(=O)COC(=O)C1c2ccccc2Oc2ccccc21 -16.6%, O=C(Nc1ccccc1-c1ccccc1)c1ccccc1[N+](=O)[O-] -7.79%, Clc1cccc(-n2ncc3c(NCCc4ccccc4)ncnc32)c1 2.94%, O=C(c1csnn1)N1CCC2(CC1)CN(c1ncccn1)C2 -1.15%, CCOc1ccc(NC(=O)CSc2c3c(nc4ccccc24)CCCC3)cc1 0.351%, Cc1cccc(OP(=O)(Nc2c(C)n(C)n(-c3ccccc3)c2=O)Oc2cccc(C)c2)c1 10.3%, Cc1c(-c2nsc(NC(=O)c3cccc(Cl)c3)n2)nnn1-c1ccccc1C(F)(F)F 1.99%, CCOC(=O)c1sc(NC(=O)/C=C/c2ccc(C(C)C)cc2)c(C(=O)OCC)c1C -21.4%, O=C(CCN1CCN(C/C=C/c2ccccc2)CC1)Nc1ccccc1Cl -1.78%, COc1cc(CNC2CCCC2)c(Br)cc1OCc1ccccc1 18.9%, CC(=O)OC1CCC2(O)CC1(C)CCC1C2CC1(C)C (centres undefined) -16.3%, Cc1cc(C(=O)Nc2cccc(C(F)(F)F)c2)c2c(C)nn(-c3cccc(F)c3)c2n1 -0.555%, O=C(COC(=O)Cc1ccc(F)cc1)Nc1cc(S(=O)(=O)N2CCOCC2)ccc1N1CCCC1 2.6%, CCc1ccc(OCCCn2c(CCCNC(=O)C3CCCCC3)nc3ccccc32)cc1 -1.15%, O=C(Nc1cccc(Cl)c1)c1csnn1 -5.14%, COc1ccccc1NC(=O)C(=O)c1cc(C)n(-c2ccccc2F)c1C 14.8%, Cc1ccc(-c2nnc3ccc(SCC(N)=O)nn23)cc1 -9.24%, CC(C)CC(=O)NC(=S)Nc1cc(C(=O)O)ccc1Cl -4.96%, O=C(c1csnn1)N1CCC[C@@]2(CCN(Cc3nccs3)C2)C1 1.05%, O=C(c1ccc(CSc2ccccc2)cc1)N1CCCCCC1 -7.06%, Cc1cc(C)nc(NC(=O)/C=C/c2ccc(Cl)cc2)n1 -4.04%, O=C(O)CCCN1C(=O)c2ccccc2Sc2ncccc21 23.5%, CCOc1cccc(C(=O)Nc2nnc(S(=O)(=O)N(C)c3ccc(C)cc3)s2)c1 -4.91%, COc1ccc(C2C(=O)N(C3CCCCC3)CC(=O)N2Cc2ccccc2Cl)cc1OC (centres undefined) 5.49%

Potency, active:
CCOc1ccc(N(Cc2ccccc2)C(=O)c2nc(S(C)(=O)=O)ncc2Cl)cc1 12.6 µM, COc1ccc(Nc2nc(-c3cccnc3)nc3ccccc23)cn1 70.8 µM, COC(=O)/C=C\C(=O)Nc1cccc([N+](=O)[O-])c1 22.4 µM, CN(C)N=Nc1ccc2nc[nH]c2c1 35.5 µM, O=C(/C=C/c1ccc(Cl)cc1Cl)c1cccnc1 20 µM, Fc1ccc(Nc2nnns2)cc1 79.4 µM, COc1ccc2c(c1)C(=C(C#N)C#N)C(=O)N2CCc1ccccc1 50.1 µM, O=C(NC(=S)Nc1ccccc1C(=O)O)c1ccc(-c2ccc(Br)cc2)o1 70.8 µM, CCCCc1nn(-c2ccccc2C(F)(F)F)c(=O)n1Cc1ccc(-c2ccccc2S(=O)(=O)NC(=O)c2sccc2C)cc1 44.7 µM, CCOC(=O)c1c(NC(=O)C2(C)Cc3ccccc3C(=O)O2)sc2c1CCCC2 (centres undefined) 79.4 µM, O=C(O)c1ccccc1CSc1nc2ccccc2s1 89.1 µM, O=c1[nH]c(/C=C\c2cccc(C(F)(F)F)c2)nc(O)c1[N+](=O)[O-] 44.7 µM, CSc1ccccc1C(=O)Nc1cccc(C(C)=O)c1 39.8 µM, CCCC[C@H]1C(=O)N(c2ccccc2)N(c2ccc(O)cc2)C1=O 10 µM, CCOC(=O)/C=C/c1ccc(C(F)(F)F)cc1S(=O)(=O)NC(C)(C)C 79.4 µM, NC(=O)C1(C(N)=O)OC1c1ccc(Cl)cc1Cl (centres undefined) 14.1 µM
